Calls of active or inactive are those of the source.
Tests used:
[1] = system: PRMT1 (protein arginine N-methyltransferase 1); assay: small molecules binding arginine methyltransferase PRMT1 – biochemical, small-molecule microarray, 635 nm fluorescence, primary screen (AID 1088); settings: higher = more signal;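 note: binding of Prmt1 protein to compounds spotted on small-molecule microarray slides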
[2] = growth effects on S. cerevisiae YJM789 – YJM789 clinical isolate, OD600, 24 h, basal, primary screen (AID 1089); settings: higher = more signal, called active from +8 up or from −8 down;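 note: growth of clinical yeast isolate S. cerevisiae YJM 789 seeded 1000 cells per well; test concentration not given here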
[3] = S. pombe growth modifiers, basal conditions – strain 972, OD600, 24 h, no modulator, primary screen (AID 1090);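 note: basal condition with compound alone and no growth modifier present; test concentration not given here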; settings: S. pombe 972 growth, higher = more signal, called active from +8 up or from −8 down
[4] = budding yeast growth modifiers under rapamycin – strain BY4716, OD600, 96 h, primary screen (AID 1091); note: test concentration not given here; settings: S. cerevisiae BY4716 + rapamycin, higher = more signal, called active from +8 up or from −8 down
[5] = target: Torsin-1A-interacting protein 2 (Homo sapiens) (UniProt Q8NFQ8); assay: small molecules binding lysate-expressed LULL1 – cell lysate, human LULL1 lysate, 635/667 nm fluorescence, primary screen (AID 1092); settings: small-molecule microarray, hLULL1 lysate binding, 635 nm fluorescence; higher = more signal;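 note: probe is lysate of COS7 cells overexpressing human LULL1; score merges per-feature 667 nm fluorescence with signal-to-noise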
Chain of Torsin-1A-interacting protein 2 (Homo sapiens) (Q8NFQ8 whole entry, looked up): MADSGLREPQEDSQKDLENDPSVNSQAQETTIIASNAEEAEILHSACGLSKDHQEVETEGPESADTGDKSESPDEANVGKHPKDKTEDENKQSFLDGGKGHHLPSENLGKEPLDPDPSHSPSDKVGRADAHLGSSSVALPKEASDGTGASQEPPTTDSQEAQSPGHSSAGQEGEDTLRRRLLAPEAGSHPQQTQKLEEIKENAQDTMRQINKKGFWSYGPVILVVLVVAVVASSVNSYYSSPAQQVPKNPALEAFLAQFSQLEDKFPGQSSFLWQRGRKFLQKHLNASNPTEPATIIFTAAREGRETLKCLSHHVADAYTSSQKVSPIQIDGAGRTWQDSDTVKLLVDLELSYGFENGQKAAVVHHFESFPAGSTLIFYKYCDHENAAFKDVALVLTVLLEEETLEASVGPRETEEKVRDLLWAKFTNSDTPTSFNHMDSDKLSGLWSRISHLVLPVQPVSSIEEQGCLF

[6] = optical density change of DRC41 E. coli – strain DRC41, OD650, 24 h, E. coli filamentation project, primary screen (AID 1093);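 note: MC1000 strain lacking acrAB efflux and sulA so SOS filamentation is blocked; test concentration not given here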; settings: E. coli DRC41 growth, higher = more signal, called active from +8 up or from −8 down
[7] = probe aLefty2 binding to arrayed compounds – biochemical, biotinylated probe, 635/667 nm fluorescence, primary screen (AID 1094); settings: small-molecule microarray, higher = more signal;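 note: score merges spot fluorescence near 667 nm with spot signal-to-noise ratio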
[8] = system: Noggin (protein binding on small-molecule microarray); assay: small molecules binding Noggin protein – biochemical, 635/667 nm fluorescence, primary screen (AID 1095); settings: 635 nm fluorescence, higher = more signal;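 note: score merges 667 nm feature fluorescence with signal to noise over triplicate slides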
[9] = target: Neurogenic locus notch homolog protein 3 (Homo sapiens) (UniProt Q9UM47); assay: small molecules binding NOTCH3 protein – biochemical, 635/667 nm fluorescence, primary screen (AID 1096); settings: small-molecule microarray, 635 nm fluorescence, higher = more signal
Chain of Neurogenic locus notch homolog protein 3 (Homo sapiens) (Q9UM47 whole entry, looked up): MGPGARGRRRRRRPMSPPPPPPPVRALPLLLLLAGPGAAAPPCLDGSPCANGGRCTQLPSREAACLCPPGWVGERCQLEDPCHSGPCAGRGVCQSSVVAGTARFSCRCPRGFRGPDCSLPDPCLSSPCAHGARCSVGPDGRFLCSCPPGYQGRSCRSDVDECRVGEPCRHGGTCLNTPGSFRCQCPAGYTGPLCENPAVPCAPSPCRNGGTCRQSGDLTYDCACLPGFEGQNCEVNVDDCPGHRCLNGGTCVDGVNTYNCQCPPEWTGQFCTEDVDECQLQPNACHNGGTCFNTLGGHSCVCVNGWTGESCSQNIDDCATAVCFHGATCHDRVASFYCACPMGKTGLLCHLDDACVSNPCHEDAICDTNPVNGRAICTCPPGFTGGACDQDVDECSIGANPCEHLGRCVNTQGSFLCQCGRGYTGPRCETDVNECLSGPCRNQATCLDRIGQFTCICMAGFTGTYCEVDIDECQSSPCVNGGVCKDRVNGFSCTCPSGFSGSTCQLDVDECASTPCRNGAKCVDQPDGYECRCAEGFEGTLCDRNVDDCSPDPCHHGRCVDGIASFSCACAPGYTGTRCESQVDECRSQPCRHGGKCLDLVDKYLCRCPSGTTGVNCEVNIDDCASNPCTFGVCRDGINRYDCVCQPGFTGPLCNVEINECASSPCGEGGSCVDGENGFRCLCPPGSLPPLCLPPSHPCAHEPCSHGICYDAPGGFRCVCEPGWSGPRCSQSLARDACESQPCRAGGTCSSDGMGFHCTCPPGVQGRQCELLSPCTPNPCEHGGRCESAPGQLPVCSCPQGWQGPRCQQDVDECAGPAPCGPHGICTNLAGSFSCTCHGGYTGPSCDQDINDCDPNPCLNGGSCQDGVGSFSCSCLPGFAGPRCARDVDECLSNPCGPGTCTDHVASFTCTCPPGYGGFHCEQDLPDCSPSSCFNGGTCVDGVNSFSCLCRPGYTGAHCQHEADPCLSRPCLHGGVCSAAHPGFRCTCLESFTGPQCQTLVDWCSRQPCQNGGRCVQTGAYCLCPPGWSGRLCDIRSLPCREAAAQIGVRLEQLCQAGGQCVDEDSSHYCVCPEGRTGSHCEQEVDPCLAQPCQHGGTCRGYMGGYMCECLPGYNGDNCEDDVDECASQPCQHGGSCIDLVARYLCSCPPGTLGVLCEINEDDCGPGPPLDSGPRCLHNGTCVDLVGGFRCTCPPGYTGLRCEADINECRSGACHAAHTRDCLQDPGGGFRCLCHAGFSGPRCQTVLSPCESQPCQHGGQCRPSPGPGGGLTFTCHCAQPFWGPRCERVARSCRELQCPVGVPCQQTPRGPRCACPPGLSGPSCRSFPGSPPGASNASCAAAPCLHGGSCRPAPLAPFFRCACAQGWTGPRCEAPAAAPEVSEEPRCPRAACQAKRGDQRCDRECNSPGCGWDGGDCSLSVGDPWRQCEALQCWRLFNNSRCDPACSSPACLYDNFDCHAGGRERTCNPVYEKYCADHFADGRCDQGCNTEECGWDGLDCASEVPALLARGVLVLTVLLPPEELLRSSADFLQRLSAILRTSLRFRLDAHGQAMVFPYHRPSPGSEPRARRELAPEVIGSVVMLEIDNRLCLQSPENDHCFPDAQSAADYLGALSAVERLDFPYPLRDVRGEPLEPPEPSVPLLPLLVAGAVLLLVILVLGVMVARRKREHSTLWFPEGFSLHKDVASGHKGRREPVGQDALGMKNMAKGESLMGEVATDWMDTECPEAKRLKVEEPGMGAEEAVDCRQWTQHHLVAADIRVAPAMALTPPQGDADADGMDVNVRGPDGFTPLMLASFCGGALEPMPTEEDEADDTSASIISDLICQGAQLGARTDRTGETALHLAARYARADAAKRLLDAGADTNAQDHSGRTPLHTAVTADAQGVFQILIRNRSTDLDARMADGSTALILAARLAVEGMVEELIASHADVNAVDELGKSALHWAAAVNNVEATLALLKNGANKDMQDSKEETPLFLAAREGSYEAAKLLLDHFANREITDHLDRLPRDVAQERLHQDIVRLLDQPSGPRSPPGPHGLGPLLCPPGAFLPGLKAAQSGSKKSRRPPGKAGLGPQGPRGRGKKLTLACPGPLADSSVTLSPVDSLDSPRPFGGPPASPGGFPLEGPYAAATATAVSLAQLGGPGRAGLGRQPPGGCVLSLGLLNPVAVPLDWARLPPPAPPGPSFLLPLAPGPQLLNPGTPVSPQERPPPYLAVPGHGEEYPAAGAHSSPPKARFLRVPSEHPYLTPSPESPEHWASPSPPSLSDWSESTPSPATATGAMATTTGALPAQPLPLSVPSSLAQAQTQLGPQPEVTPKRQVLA

[10] = probe aEGFR binding to arrayed compounds – biochemical, biotinylated probe, 635/667 nm fluorescence, primary screen (AID 1097); settings: small-molecule microarray, higher = more signal;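 note: probe is a biotinylated anti-EGFR antibody binding compounds printed on slides; score combines fluorescence near 667 nm and signal to noise of each spot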
[11] = system: Plasmodium falciparum Sir2 (PF13_0152, Sir2A); assay: Plasmodium falciparum Sir2A binding compounds – biochemical, small-molecule microarray, 635 nm fluorescence, primary screen (AID 1098); settings: fluorescence 635 nm, higher = more signal;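 note: score merges spot fluorescence intensity with its signal-to-noise ratio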
[12] = probe aDKK1 binding to arrayed compounds – biochemical, biotinylated probe, 635/667 nm fluorescence, primary screen (AID 1099); settings: small-molecule microarray, higher = more signal;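 note: score merges 667nm spot fluorescence with signal to noise across triplicate slides; reference of the scale not given here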
[13] = probe aCHRDL2 binding to arrayed compounds – biochemical, biotinylated probe, 635/667 nm fluorescence, primary screen (AID 1100); settings: small-molecule microarray, higher = more signal
[14] = change in splice reporter luminescence, either direction, cell-based, HEK293, spliceosome inhibition project, primary screen (AID 1101); settings: HEK293 splicing luciferase reporter, 24 h, higher = more signal, called active from +8 up or from −8 down;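 note: HEK293 cells carrying a splicing-competent luciferase reporter gene; test concentration not given here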
[15] = target: Fibroblast growth factor 10 (Homo sapiens) (UniProt O15520); assay: compounds binding fibroblast growth factor 10 – biochemical, small-molecule microarray, 635 nm fluorescence, primary screen (AID 1102); settings: FGF10 binding, fluorescence 635 nm, higher = more signal
Chain of Fibroblast growth factor 10 (Homo sapiens) (O15520 whole entry, looked up): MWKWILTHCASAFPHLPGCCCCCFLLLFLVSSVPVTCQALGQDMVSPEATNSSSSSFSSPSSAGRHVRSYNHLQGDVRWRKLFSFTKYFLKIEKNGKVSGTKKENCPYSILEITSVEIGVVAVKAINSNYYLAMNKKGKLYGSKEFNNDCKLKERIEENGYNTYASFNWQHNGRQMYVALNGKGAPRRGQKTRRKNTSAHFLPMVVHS

[16] = system: glycogen synthase kinase-3 (GSK3A per assay name; protocol says GSK3B); assay: compounds binding glycogen synthase kinase-3 – biochemical, small-molecule microarray, 635 nm fluorescence, GSK3A, primary screen (AID 1103); settings: fluorescence 635 nm, higher = more signal; note: the record names both GSK3A and GSK3B
[17] = target: Epidermal growth factor receptor (Homo sapiens) (UniProt P00533); assay: compounds binding epidermal growth factor receptor – biochemical, small-molecule microarray, 635 nm fluorescence, primary screen (AID 1104); settings: EGFR binding, higher = more signal;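 note: score merges 667 nm emission intensity with spot signal to noise over triplicate slides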
Chain of Epidermal growth factor receptor (Homo sapiens) (P00533 whole entry, looked up): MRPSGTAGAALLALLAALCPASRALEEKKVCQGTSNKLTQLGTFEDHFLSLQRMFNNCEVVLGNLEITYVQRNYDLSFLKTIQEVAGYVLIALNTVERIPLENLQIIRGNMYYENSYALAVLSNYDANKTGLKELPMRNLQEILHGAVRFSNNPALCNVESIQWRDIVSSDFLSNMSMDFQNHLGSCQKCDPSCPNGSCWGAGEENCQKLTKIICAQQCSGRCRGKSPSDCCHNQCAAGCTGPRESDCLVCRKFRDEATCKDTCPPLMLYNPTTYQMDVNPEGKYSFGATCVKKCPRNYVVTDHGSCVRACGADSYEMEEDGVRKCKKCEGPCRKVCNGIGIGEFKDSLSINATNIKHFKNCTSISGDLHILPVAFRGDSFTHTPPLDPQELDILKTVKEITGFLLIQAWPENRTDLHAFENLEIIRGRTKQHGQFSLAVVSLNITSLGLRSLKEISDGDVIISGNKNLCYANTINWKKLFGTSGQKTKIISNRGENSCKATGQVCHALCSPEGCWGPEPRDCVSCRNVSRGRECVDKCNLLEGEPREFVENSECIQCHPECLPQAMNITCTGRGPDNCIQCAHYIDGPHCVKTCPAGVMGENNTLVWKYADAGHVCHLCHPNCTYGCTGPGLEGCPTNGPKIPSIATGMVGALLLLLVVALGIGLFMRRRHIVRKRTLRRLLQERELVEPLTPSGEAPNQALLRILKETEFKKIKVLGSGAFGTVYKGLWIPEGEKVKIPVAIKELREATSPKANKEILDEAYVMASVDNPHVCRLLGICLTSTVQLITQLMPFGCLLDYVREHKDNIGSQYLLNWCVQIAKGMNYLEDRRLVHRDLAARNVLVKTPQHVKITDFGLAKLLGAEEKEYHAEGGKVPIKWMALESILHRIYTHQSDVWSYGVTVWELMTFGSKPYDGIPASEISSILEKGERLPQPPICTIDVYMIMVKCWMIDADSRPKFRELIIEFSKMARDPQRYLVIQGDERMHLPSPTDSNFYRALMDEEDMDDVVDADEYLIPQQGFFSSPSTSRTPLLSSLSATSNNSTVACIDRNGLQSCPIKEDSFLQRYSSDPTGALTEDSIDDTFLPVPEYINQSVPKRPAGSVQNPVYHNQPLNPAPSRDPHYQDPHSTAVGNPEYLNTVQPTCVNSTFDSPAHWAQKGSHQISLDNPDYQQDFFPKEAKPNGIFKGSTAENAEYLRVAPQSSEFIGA

[18] = target: Follistatin-related protein 3 (Homo sapiens) (UniProt O95633); assay: compounds binding follistatin-related protein 3 – biochemical, small-molecule microarray, 635 nm fluorescence, primary screen (AID 1105); settings: FSTL3 binding, higher = more signal;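 note: score merges emission near 667 nm and signal to noise per printed spot across three slides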
Chain of Follistatin-related protein 3 (Homo sapiens) (O95633 whole entry, looked up): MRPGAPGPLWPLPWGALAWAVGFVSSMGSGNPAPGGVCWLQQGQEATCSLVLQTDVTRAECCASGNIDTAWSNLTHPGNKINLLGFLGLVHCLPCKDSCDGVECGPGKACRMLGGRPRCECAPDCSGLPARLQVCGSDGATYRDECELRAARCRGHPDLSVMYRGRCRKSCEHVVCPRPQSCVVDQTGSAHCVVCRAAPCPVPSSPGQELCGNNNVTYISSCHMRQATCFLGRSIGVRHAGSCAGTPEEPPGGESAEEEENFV

[19] = target: Dickkopf-related protein 1 (Homo sapiens) (UniProt O94907); assay: small molecules binding DKK1 protein – biochemical, small-molecule microarray, 635 nm fluorescence scan, primary screen (AID 1106); settings: higher = more signal;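 note: score merges emission near 667 nm with signal to noise over three replicate slides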
Chain of Dickkopf-related protein 1 (Homo sapiens) (O94907 whole entry, looked up): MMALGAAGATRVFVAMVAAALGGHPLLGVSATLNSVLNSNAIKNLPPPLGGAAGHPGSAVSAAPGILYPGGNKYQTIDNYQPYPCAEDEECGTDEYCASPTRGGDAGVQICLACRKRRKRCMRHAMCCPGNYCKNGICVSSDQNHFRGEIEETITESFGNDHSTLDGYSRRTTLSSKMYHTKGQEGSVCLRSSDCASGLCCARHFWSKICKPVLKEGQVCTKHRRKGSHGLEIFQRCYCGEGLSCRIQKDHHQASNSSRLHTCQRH

[20] = system: Inhibin beta A chain (activin A); assay: small molecules binding activin A – biochemical, small-molecule microarray, 635 nm fluorescence scan, primary screen (AID 1107); settings: INHBA, higher = more signal;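 note: mouse activin A protein probed at 4.33 µg/mL on printed slides; score merges bound-protein fluorescence near 667 nm with spot signal-to-noise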

Row | Structure (SMILES) | composite z-score [1] | z-score [2] | z-score [3] | z-score [4] | composite z-score [5] | z-score [6] | composite z-score [7] | composite z-score [8] | composite z-score [9] | composite z-score [10] | composite z-score [11] | composite z-score [12] | composite z-score [13] | z-score [14] | composite z-score [15] | composite z-score [16] | composite z-score [17] | composite z-score [18] | composite z-score [19] | composite z-score [20]
1 | O=C1O[C@@H](c2ccccc2)[C@@H](c2ccccc2)N2[C@@H](c3ccc(OCCO)cc3)[C@]3(C(=O)Nc4ccc(C#CCCO)cc43)[C@@H](C(=O)NC[C@H](O)c3ccccc3)[C@H]12 | 1.54 | 2.55 (inactive) | 1.19 (inactive) | 4.63 (inactive) | 2.71 | 0.695 (inactive) | 0.409 | 1.25 | 0.667 | 0.258 | 1.51 | 0.312 | 0.333 | -0.6 (inactive) | 0.84 | 0.905 | 0.94 | 0.956 | 0.687 | 0.73
2 | COC(=O)C(CC#Cc1ccc2c(c1)[C@]1(C(=O)N2)[C@H](c2ccccc2OCCO)N2[C@H](c3ccccc3)[C@H](c3ccccc3)OC(=O)[C@H]2[C@@H]1C(N)=O)C(=O)OC | 1.27 | 1.31 (inactive) | -0.117 (inactive) | 3.7 (inactive) | 2.93 | 1.13 (inactive) | 1.11 | 0.0814 | 0.895 | 0.656 | 1.54 | 1.45 | 0.862 | -3.57 (inactive) | 0.376 | 1 | 0.241 | 0.412 | -0.221 | 0.693
3 | O=C(CS)NCCCCCNC(=O)[C@H]1C[C@H]2C(=O)NCC(=O)N2[C@H]1c1ccc(O)cc1 | -0.313 | -2.76 (inactive) | 1.02 (inactive) | -1.11 (inactive) | -1.29 | 0.77 (inactive) | -0.179 | -0.177 | -0.905 | -0.132 | 0.394 | -0.164 | 0.699 | -1.35 (inactive) | -1.04 | -1.32 | -0.641 | -0.749 | -0.887 | -0.583
4 | CCCC[C@@H]1C[C@H]1[C@@H](NC(=O)c1cccnc1)c1ccc(Cl)cc1 | -2.81 | -25 (active) | -15.4 (active) | 0.887 (inactive) | 0.208 | -3.26 (inactive) | -0.165 | -2.93 | -2.46 | -0.428 | -1.89 | 0.636 | 1.38 | -2.46 (inactive) | -2.18 | -2.37 | -2.19 | -2.37 | -2.48 | 0.0159
5 | COc1ccc(NC(=O)O[C@H]2[C@H](OC(=O)c3cc4ccccc4[nH]3)[C@@H](OC(=O)c3cc4ccccc4[nH]3)[C@@H](OC)O[C@@H]2CO)cc1 | 0.496 | -1.68 (inactive) | -0.519 (inactive) | 0.611 (inactive) | 1.54 | 0.593 (inactive) | -0.007 | 0.21 | 0.475 | -0.0409 | 1.24 | -0.0147 | 0.358 | -1.07 (inactive) | 0.523 | 0.212 | -0.245 | 0.448 | -0.011 | 0.287
6 | [N-]=[N+]=NCc1ccccc1[C@@H]1OC(c2ccc(OCCCO)cc2)=N[C@]1(CCS(=O)(=O)c1ccccc1)C(=O)N1CCCCC1 | 1.56 | -0.238 (inactive) | 0.454 (inactive) | 1.44 (inactive) | 2.94 | 0.622 (inactive) | 0.0563 | 0.36 | 1.02 | 0.208 | 1.65 | 0.0798 | 0.904 | -0.162 (inactive) | 0.828 | 1.29 | 0.453 | 1.19 | -0.154 | 1.08
7 | O=C1O[C@H](c2ccccc2)[C@H](c2ccccc2)N2[C@H]1[C@@H](C(=O)NC[C@H](O)c1ccccc1)[C@]1(C(=O)Nc3ccc(C#CC4=CCCCC4)cc31)[C@H]2c1ccccc1OCCO | 1.43 | 2.2 (inactive) | -0.874 (inactive) | 2.64 (inactive) | 1.64 | -0.0991 (inactive) | 0.107 | 0.545 | 0.786 | 0.032 | 0.312 | 0.697 | 0.722 | -1.74 (inactive) | 0.439 | 1.13 | 0.208 | 0.627 | 0.359 | 1.06
8 | O=C1NC(=O)C2C1C=CC(C(O)C1CC=CCC1)N2Nc1ccccn1 (stereo not given) | 0.241 | 1.13 (inactive) | 0.869 (inactive) | 0.728 (inactive) | 0.861 | -0.813 (inactive) | 0.113 | -0.0801 | 0.328 | 0.26 | 1.27 | 0.228 | 0.21 | 1.17 (inactive) | 0.946 | 0.0089 | 1.25 | 0.179 | 1.33 | 1.75
9 | COC(=O)c1c(CC[C@@H](CO)NC(=O)N[C@H](Cc2ccccc2)Cn2cc(-c3ccccn3)nn2)oc(C(C)=O)c1C(=O)OC | 0.73 | -0.413 (inactive) | 0.0254 (inactive) | -0.398 (inactive) | 1.68 | -0.419 (inactive) | -0.207 | -0.151 | 0.0619 | -0.096 | 1.48 | -0.123 | -0.379 | 1.01 (inactive) | 0.384 | 0.17 | -0.371 | -0.15 | -0.328 | -0.285
10 | NC(=O)NCC#Cc1ccc2c(c1)[C@]1(C(=O)N2)[C@H](C(=O)O)[C@H]2C(=O)O[C@H](c3ccccc3)[C@H](c3ccccc3)N2[C@@H]1c1ccc(O)cc1 | 0.167 | 0.0288 (inactive) | -0.856 (inactive) | -0.483 (inactive) | 0.68 | -1.16 (inactive) | 0.883 | 0.758 | 0.767 | 0.0156 | 0.783 | 1.18 | 1.24 | 0.72 (inactive) | 0.295 | -0.576 | -0.16 | 1.28 | 0.181 | 1.25
